Compound activity from PubChem.
Sampled rows, rich in hits. Any-hit rate of the full collection: about 8%.
HT1080 IDH1KD tx = qHTS for induction of synthetic lethality in tumor cells producing 2HG: qHTS for the HT-1080-IDH1KD cell line | HT-1080 IDH1 knockdown viability, ATP luminescence, 48 h | 360,000 tested, 2% active | Potency, µM (top dose mostly 46.1 µM), for the others: at the highest dose activity, negative = toxicity, usual class: cytotoxic;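 note: 0% = DMSO wells and -100% = cell-free medium wells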
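In this qHTS, HT-1080 cells depleted of IDH1 are exposed for 48 h at 37 °C to compound titrations. Toxicity is scored from CellTiter-Glo luminescence, with DMSO as full viability and medium alone as none.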
HT1080NT lethal = qHTS for induction of synthetic lethality in tumor cells producing 2HG: qHTS for the HT-1080-NT fibrosarcoma cell line; Potency, µM (series often up to 46.1 µM), for the others: at the highest dose activity, negative = less viability, usual class: cytotoxic; HT-1080-NT fibrosarcoma viability, CellTiter-Glo ATP luminescence, 48 h; 360,000 tested, 1.6% active;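 note: NT is the 2HG producing partner of a matched IDH1 knockdown line; 0% = DMSO-treated cells and -100% = media-only wells without cells; nearly all actives have a fitted effect of over 55% in size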
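A 48-hour cytotoxicity screen used HT-1080-NT cells plated 2 hours before compound delivery. ATP-based CellTiter-Glo luminescence measured viability, normalized to DMSO and no-cell controls.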
SW480 rereplic = A quantitative high throughput screen for small molecules that induce DNA re-replication in SW480 colon adenocarcinoma cells | SW480 DNA re-replication, Hoechst DNA content imaging, 48 h | Potency, µM (series often up to 46.1 µM), without a hit: top-dose re-replication activation, usual class: activators | 340,000 tested, 1.8% active | AID 624297, 2012; note: % of control where 0% means no effect; nearly all actives have a fitted effect of over 55% in size
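250 cells/well; 23 nL cpd via pin tool; 48 hr, 37 C, 5% CO2; Hoechst 40 min; imager read of total nuclear intensity, ex 405/em 500-530 nm.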
MCF10A rereplic = A quantitative high throughput screen for small molecules that induce DNA re-replication in MCF 10a normal breast cells. MCF 10A DNA re-replication, Hoechst nuclear intensity, 48 h. Potency, µM (titrated, usually from 46.1 µM), for the others: top-dose activity, positive = re-replication, usual class: activators. 350,000 tested, 2.9% active; note: % of control where 0% means no effect; nearly all actives have a fitted effect of over 50% in size
KB-3-1 cytotox = qHTS assay for MDR1-selective chemotherapeutics: Primary screen using the parental adenocarcinoma cell KB-3-1. KB-3-1 viability, CellTiter-Glo ATP luminescence, 72 h. 400,000 tested, 1.4% active. AID 1347075, 2019. Potency, µM (titrated, usually from 46.1 µM), most hits filed as cytotoxic; note: % is set by controls: 0 for no effect and ±100 for the full control effect; nearly all actives have a fitted effect of over 60% in size
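Multi-concentration cytotoxicity screen in KB-3-1 cells grown in DMEM lacking phenol red with 10% FBS. After 72 h at 37 °C with compound, ATP-dependent luminescence was recorded.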
KB-V1 cytotox = qHTS assay for MDR1-selective chemotherapeutics: Primary screen using the drug-selected MDR subline cells KB-V1; KB-V1 MDR cells viability, CellTiter-Glo, 72 h; Potency, µM (doses to about 46.1 µM), most hits filed as cytotoxic; 400,000 tested, 3.4% active; AID 1347076, 2019; note: % is set by controls: 0 for no effect and ±100 for the full control effect; nearly all actives have a fitted effect of over 60% in size
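Potencies derive from concentration-effect curves fitted to normalized luminescence (CellTiter-Glo) of KB-V1 cells treated for 72 h at 37 degrees C in phenol-red-free DMEM containing 10% FBS.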
* = called active by the depositor; i = inactive; ? = inconclusive; / = no result given; [ ] = remark or other dose. Calls come from the whole dose curve; as a rule, active = well fitted curve in the direction sought with a large enough effect; inconclusive = small, poorly fitted or top-dose-only effect, or another doubt; inactive = no such curve, though single readings can be large; an effect the other way counts as inactive or inconclusive. Potency is the fitted concentration of half-maximal effect.

SMILES	HT1080 IDH1KD tx	HT1080NT lethal	SW480 rereplic	MCF10A rereplic	KB-3-1 cytotox	KB-V1 cytotox
COc1cc(/C=C/c2ccc3cccc(O)c3n2)cc(Cl)c1OC	?	?	4.6µM*	15µM*	?	?
O=C(/C=C/c1ccc([N+](=O)[O-])cc1)Nc1ncc([N+](=O)[O-])s1	?	?	?	?	?	8.2µM*
COC(=O)N/N=C/c1cn(Cc2c(Cl)cccc2Cl)c2ccccc12	-7%	-2%	-41%	-40%	i	16µM*
COc1ccc(Cn2cc(S(=O)(=O)c3ccc(C)cc3)c(=O)c3cc(F)ccc32)cc1	/	/	/	/	i	i
CCN(CC(=O)Nc1ccc(OC)c(OC)c1)CC(=O)Nc1ccccc1C(F)(F)F	-4%	3%	-5%	8%	i	i
COc1ccccc1-n1c(=O)c2c3c(sc2n(C)c1=O)CN(C(C)=O)CC3	/	/	/	/	i	i
CC(=O)c1ccc(NC(=O)CCCc2nc(-c3cccc(C)c3)no2)cc1	/	/	/	/	i	i
COc1cccc(C(=O)NCCS(=O)(=O)N(C)C2CCCCC2)c1	16%	4%	-4%	-4%	i	12µM*
Cc1nc2scc(C)n2c(=O)c1S(=O)(=O)Nc1ccc(F)cc1	-8%	-14%	1%	-9%	i	i
COc1cc2c(NC3CCN(C(C)C)CC3)nc(N3CCCN(C)CC3)nc2cc1OCCOCCN1CCCC1	/	/	/	/	12µM*	i
S=C(Nc1cccnc1)Nc1cccc2cnccc12	3%	0%	5%	8%	?	i
COc1ccc2oc(=Nc3cc(F)ccc3F)c(C(N)=O)cc2c1	?	?	?	?	7.3µM*	?
Cc1c(NC(=O)/C(C#N)=C/c2ccc(-c3cc(Cl)ccc3Cl)o2)c(=O)n(-c2ccccc2)n1C	-24%	-27%	21µM*	19%	i	i
O=C(Nc1nc(-c2ccc(Oc3ccccc3)cc2)cs1)C1=COCCO1	?	2%	-5%	19%	?	18µM*
O=C(Cc1ccccc1)NCC(=O)Nc1cc(Cl)ccc1Cl	?	?	12%	0%	?	?
COc1ccc(Nc2nc3cc(-c4sccc4C)sc3c(=O)n2C)cc1OC	1.3µM*	?	/	/	5.8µM*	6.5µM*
Fc1ccc(-[n+]2nc(Nc3ccccc3)sc2-c2ccc(OCc3ccccc3)cc2)cc1	-13%	-10%	0%	1.3µM*	?	i
Cc1ccc(OCC(=O)NNc2c3ccccc3nc3ccccc23)cc1	-26%	-23%	/	?	i	18µM*
CCOC(=O)C1CCC(CN(Cc2ccc(OC)cc2)S(=O)(=O)c2ccc(F)c(C(=O)Nc3ccc(C)c(C)c3)c2)CC1 (stereo not drawn)	/	/	/	/	i	i
CCc1c(C)c(C#N)c2nc3ccccc3n2c1NC	-2%	-5%	-2%	0%	i	i
COCCn1c(N)c(C(=O)OCc2ccccc2)c2nc3ccccc3nc21	-8%	-8%	?	?	i	i
Cc1ccc(/C=C/C(=O)OCC(=O)NCCN2C(=O)CSC2=O)cc1	-25%	?	?	-6%	i	i
COc1cc(OC)c(NC(=O)c2oc3ccc4c(c3c2C)C(=O)CC(C)(C)O4)cc1Cl	/	/	/	/	i	i
COc1ccccc1N1CCN(C(=O)c2oc3ccccc3c2N)CC1	/	/	/	/	i	i
O=C(NCCN1CCN(c2ccccc2)CC1)Nc1cccc(Cl)c1	18µM*	21µM*	37%	?	i	i
SMILES	HT1080 IDH1KD tx	HT1080NT lethal	SW480 rereplic	MCF10A rereplic	KB-3-1 cytotox	KB-V1 cytotox
Cc1cc(C)cc(NC(=O)CSCc2cc(=O)c3cc(Cl)ccc3[nH]2)c1	/	/	/	/	i	i
Cc1ccc(COc2cccc(/C=N/NC(=O)c3nnn(-c4nonc4N)c3C)c2)cc1	20%	-2%	-8%	2.6µM*	i	i
COC(=O)[C@@]12C[C@@H](CC(=O)NCc3cccs3)C(=O)N(Cc3ccc4c(c3)OCO4)C1=CCC(C)(C)C2	?	?	/	/	i	?
CC(C)CC1C(=O)N(Cc2cn(CCC3OCCO3)nn2)CCS(=O)(=O)N1Cc1ccc(-c2ccccc2)cc1 (stereo not drawn)	-27%	?	/	/	?	15µM*
COc1ccc2c(c1)C1=NN(/C(C)=C/C(C)=O)C(c3ccc(F)cc3)C1CC2 (stereo not drawn)	13%	5%	0%	?	i	21µM*
Brc1ccc(C2=Nn3c(nnc3-c3n[nH]c4c3CCC4)SC2)cc1	0.65µM*	1.2µM*	?	?	0.33µM*	1.2µM*
Cn1cc(CN2CCCC(C(=O)c3ccc(-c4ccccc4)c(F)c3)C2)cn1 (stereo not drawn)	16µM*	23µM*	?	14%	i	?
CCN(CC)S(=O)(=O)c1ccc(Cl)c(C(=O)Nc2ccc(Cl)cc2[N+](=O)[O-])c1	0%	-3%	1%	?	i	4.1µM*
CCC(c1nnnn1-c1c(C)cccc1C)N1CCN(C/C=C/c2ccccc2)CC1 (stereo not drawn)	?	18µM*	/	/	?	?
Cc1cc(NC(=O)CSc2nc(-c3ccco3)cc(C(F)(F)F)n2)n(-c2ccccc2)n1	?	?	?	10µM*	5.8µM*	4.1µM*
Cc1cccc(N2CCN(C(=O)CCNS(=O)(=O)c3ccc4c(c3)CCN4C(=O)C3CC3)CC2C)c1 (stereo not drawn)	/	/	/	/	i	i
Cc1ccc(NC(=O)C(=O)NCC(c2ccc3c(c2)OCO3)N2CCOCC2)cc1C (stereo not drawn)	/	/	/	/	i	i
CCOc1ccc(Nc2nc(NCCN3CCOCC3)nc(OC)n2)cc1	-1%	-1%	-16%	-1%	i	18µM*
COCCOC(=O)C1=C(C)NC(=O)NC1c1cn(-c2ccccc2)nc1-c1ccccc1 (stereo not drawn)	/	/	/	/	i	i
O=C(CCN1CCCCC1)c1ccccc1	3%	10%	?	?	i	i
N#C/C(=C/c1ccc(N2CCCCC2)o1)C(=O)Nc1ccc2ccccc2c1	?	-4%	13%	?	i	?
CCN(CC)C1CCN(Cc2cn[nH]c2-c2ccc(OC)c(F)c2)C1 (stereo not drawn)	6%	-4%	4.1µM*	2%	i	i
Cc1ccc(NC(=S)N/N=C2/CCCCc3ccccc32)cc1	-29%	-21%	-14%	?	i	i
